Consider 23 compounds from PubChem BioAssay.

A number with no mark means an inactive call. For some of these results: Potency and affinity values are given separately. Active and inactive are the calls of the source. Unless noted, no rule for the calls is given here.

Test [1] can be described thus: antimalarial activity against Dd2 strain (AID 2302;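 active = growth inhibition above 50% at the single 2 µM test dose, taken to imply half-maximal potency below 2 µM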;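 also: 0% = DMSO untreated growth and 100% = chloroquine plus artemisinin killed control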). The settings on record: P. falciparum Dd2 in RBCs, LDH growth readout, 72 h; at 2 µM; active compounds read high.
A short description of test [2]: HepG2 cytotoxicity, primary screen, cytotoxicity control for P. falciparum antimalarial project, cell-based, ATP luminescence (AID 2303;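 active = inhibition above 50%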;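 also: 0% = DMSO wells and 100% = digitonin-killed cells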). The settings on record: HepG2 viability, 24-48 h, at 10 µM, active compounds read high.
Test [3] deals with L-lactate dehydrogenase (Plasmodium falciparum (isolate CDC / Honduras)) (UniProt Q27743). The experiment in a line: PfLDH activity inhibition – cell lysate, 3D7 strain, counter-screen for P. falciparum growth inhibition project (AID 2304).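 Also: 0% = vehicle and 100% = reference inhibitor.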 The settings on record: P. falciparum 3D7 crude extract, LDH APAD/NBT absorbance; at 2 µM; active compounds read high. (In general: Counterscreens check selectivity or assay interference.)
Sequence of L-lactate dehydrogenase (Plasmodium falciparum (isolate CDC / Honduras)) (Q27743 whole entry, looked up): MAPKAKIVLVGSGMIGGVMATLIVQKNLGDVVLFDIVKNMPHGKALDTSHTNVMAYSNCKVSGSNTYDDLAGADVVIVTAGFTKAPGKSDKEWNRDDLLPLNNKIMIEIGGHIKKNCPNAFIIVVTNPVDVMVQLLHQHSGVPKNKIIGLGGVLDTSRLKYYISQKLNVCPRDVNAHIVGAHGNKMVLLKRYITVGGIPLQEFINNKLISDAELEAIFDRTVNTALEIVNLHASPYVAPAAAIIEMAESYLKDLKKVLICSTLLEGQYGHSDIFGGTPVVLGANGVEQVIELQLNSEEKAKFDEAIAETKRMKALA

The nature of test [4]: inhibition of 3D7 malaria parasite growth – strain 3D7 (AID 2306).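 Also: 0% = DMSO wells and 100% = chloroquine plus artemisinin control wells.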 The note with it: P. falciparum 3D7 erythrocytic growth, LDH absorbance, 72 h; at 2 µM; active compounds read high.
Test [5] addresses Calcium-dependent protein kinase 1 (Plasmodium falciparum (isolate 3D7)) (UniProt P62344). The experiment in a line: PfCDPK1 kinase inhibitors, biochemical, TCAMS library (AID 1159585; cut-off not given, nearly all actives have IC50 up to about 0.98 µM;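 also: inhibitors leave more ATP so luminescence rises with inhibition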). The note with it: recombinant PfCDPK1, Kinase-Glo ATP depletion luminescence.
For test [6], the target named is Plasmodium falciparum protein kinase 6 (PK6, PF3D7_1337100) (UniProt Q8IDW1). The experiment in a line: PfPK6 kinase inhibitors, biochemical, TCAMS library (AID 1159586). The note with it: recombinant PfPK6, Kinase-Glo ATP depletion luminescence. For orientation: Kinase-Glo reads ATP consumption through a luciferase reaction.
Sequence of Plasmodium falciparum protein kinase 6 (PK6, PF3D7_1337100) (Q8IDW1 1-305): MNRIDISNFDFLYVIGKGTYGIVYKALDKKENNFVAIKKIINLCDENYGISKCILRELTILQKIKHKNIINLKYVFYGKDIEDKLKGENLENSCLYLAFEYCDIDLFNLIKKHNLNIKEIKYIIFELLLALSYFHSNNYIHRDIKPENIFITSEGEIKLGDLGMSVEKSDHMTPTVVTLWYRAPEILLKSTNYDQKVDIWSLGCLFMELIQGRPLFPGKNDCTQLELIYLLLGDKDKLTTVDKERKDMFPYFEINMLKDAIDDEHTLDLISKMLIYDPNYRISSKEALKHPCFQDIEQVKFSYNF
The target in test [7] is Protein kinase 7 (PK7), Plasmodium falciparum 3D7 (PF3D7_0213400) (UniProt Q7YTF7). The experiment in a line: inhibition of Plasmodium PK7 catalytic activity – biochemical, TCAMS antimalarial set, Kinase-Glo luminescence (AID 1159587). The settings on record: recombinant PfPK7, Kinase-Glo ATP depletion luminescence.
Sequence of Protein kinase 7 (PK7), Plasmodium falciparum 3D7 (PF3D7_0213400) (Q7YTF7 1-343): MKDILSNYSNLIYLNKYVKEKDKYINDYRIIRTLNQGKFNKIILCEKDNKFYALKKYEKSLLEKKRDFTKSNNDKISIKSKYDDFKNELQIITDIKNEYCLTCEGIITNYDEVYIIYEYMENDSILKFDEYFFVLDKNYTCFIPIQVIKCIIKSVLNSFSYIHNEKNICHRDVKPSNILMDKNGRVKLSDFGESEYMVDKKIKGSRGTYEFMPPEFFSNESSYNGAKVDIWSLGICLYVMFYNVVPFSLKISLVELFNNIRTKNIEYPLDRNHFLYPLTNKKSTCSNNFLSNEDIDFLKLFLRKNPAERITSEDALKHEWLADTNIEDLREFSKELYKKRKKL
In test [8] the target is Calcium-dependent protein kinase 4 (Plasmodium falciparum (isolate 3D7)) (UniProt Q8IBS5). The experiment in a line: PfCDPK4 kinase inhibitors, biochemical, TCAMS library (AID 1159588; cut-off not given, nearly all actives have IC50 up to about 0.91 µM). The settings on record: recombinant PfCDPK4, Kinase-Glo ATP depletion luminescence.
Sequence of Calcium-dependent protein kinase 4 (Plasmodium falciparum (isolate 3D7)) (Q8IBS5 whole entry, looked up): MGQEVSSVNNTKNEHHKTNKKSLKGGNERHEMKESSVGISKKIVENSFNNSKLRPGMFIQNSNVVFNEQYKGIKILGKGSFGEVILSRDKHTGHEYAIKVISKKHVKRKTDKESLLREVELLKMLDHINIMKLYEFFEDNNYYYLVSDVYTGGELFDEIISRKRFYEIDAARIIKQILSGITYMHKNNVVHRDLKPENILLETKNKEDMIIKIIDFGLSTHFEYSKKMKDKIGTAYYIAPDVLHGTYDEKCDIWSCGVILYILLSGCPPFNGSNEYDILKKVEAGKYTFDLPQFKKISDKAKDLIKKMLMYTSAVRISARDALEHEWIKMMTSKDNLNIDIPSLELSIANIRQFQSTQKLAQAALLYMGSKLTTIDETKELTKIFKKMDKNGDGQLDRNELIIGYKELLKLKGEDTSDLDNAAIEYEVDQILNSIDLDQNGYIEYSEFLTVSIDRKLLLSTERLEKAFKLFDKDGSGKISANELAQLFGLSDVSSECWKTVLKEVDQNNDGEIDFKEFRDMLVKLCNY

Sequence of Calcium-dependent protein kinase 1 (Plasmodium falciparum (isolate 3D7)) (P62344 whole entry, looked up): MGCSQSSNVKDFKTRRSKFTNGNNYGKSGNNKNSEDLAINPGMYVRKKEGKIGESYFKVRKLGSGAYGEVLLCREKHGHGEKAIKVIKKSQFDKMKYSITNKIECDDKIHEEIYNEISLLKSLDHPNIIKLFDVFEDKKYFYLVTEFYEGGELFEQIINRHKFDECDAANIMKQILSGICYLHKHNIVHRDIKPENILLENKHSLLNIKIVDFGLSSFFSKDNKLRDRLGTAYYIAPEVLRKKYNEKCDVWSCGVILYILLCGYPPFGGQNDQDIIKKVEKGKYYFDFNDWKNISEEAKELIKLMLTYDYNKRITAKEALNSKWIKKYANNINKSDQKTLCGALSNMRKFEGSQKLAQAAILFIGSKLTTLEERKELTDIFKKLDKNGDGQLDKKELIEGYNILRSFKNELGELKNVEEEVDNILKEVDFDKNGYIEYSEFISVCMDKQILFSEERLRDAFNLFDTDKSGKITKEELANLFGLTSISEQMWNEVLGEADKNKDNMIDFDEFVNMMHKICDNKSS

For orientation: inhibition means the relative decrease from the control value, in per cent. For the compound `C[C@@H]1CN(c2cnn(C/C=C/c3ccc(NC(=O)c4ccc([N+](=O)[O-])cc4)cc3)c(=O)c2Cl)C[C@H](C)N1`, the figures for the growth inhibition in test [1] and in test [4] were 38% and 96% (active), respectively. For the same compound, the figures for the inhibition in test [2] and in test [3] were 22% and -3%, respectively. For the same compound, the result in test [5], in test [6], in test [7] and in test [8] was inactive.
Consider `COc1ccc(C(=O)CCC(=O)N(CCC2CCCN2C)Cc2ccc(-c3ccc(CNCCc4ccc(S(C)(=O)=O)cc4)cn3)cc2)cc1F` (centres undefined), for which the figures for the growth inhibition in test [1] and in test [4] were 45% and 93% (active), respectively. Further, the inhibition in test [2] is 13%; in test [3] it was -2%. Moreover, the outcome in test [5], in test [6], in test [7] and in test [8] was inactive.
With `Fc1ccc2nc(-c3cccc(-c4cccc(CNCc5cnn(-c6ccccc6)n5)c4)c3)[nH]c2c1`, the growth inhibition is 57% (active) in test [1] and 91% (active) in test [4]. The inhibition is 18% in test [2] and 4% in test [3]. The result in test [5], in test [6], in test [7] and in test [8] was inactive.
Regarding `CCCCC(CCCC)CN1C(=O)C(c2ccccc2)(c2ccccc2)N=C1N`, the growth inhibition in test [1] and in test [4] was 96% (active) each time. Further, the inhibition in test [2] is 28%; in test [3] it was -3%. The outcome in test [5], in test [6], in test [7] and in test [8] was inactive.
As to `Nc1ccc(-c2nc3ccc(-c4ccc5nc(-c6ccc(N)cc6)[nH]c5c4)cc3[nH]2)cc1`, the values for the growth inhibition in test [1] and in test [4] were 96% (active) and 101% (active), respectively. The inhibition was 45% in test [2] and 6% in test [3]. For the same compound, the outcome in test [5], in test [6], in test [7] and in test [8] was inactive.
For `CC(C)(NCc1ccc(OC(F)(F)F)cc1)c1nc(-c2ccc(Cl)c(O)c2)c(-c2ccncc2)[nH]1`, the results for the growth inhibition in test [1] and in test [4] were 32% and 94% (active), respectively. The values for the inhibition in test [2] and in test [3] were 65% (active) and -8%, respectively. Also, the outcome in test [5], in test [6], in test [7] and in test [8] was inactive.
With `CCN(CCN(C)C)Cc1ccc(-c2ccc(NS(=O)(=O)c3cccc(Cl)c3)cc2)cc1`, the growth inhibition was 40% in test [1] and 97% (active) in test [4]. Also, the values for the inhibition in test [2] and in test [3] were 43% and 4%, respectively. Further, the outcome in test [5], in test [6], in test [7] and in test [8] was inactive.
`CN(C)C(=O)CCCn1c(CNCCCNc2cc(=O)c3ccccc3[nH]2)cc2c(Cl)cc(Cl)cc21`: the growth inhibition in test [1] was -4%; in test [4], 89% (active). The inhibition in test [2] was 1%; in test [3] it was -1%. The outcome in test [5], in test [6], in test [7] and in test [8] was inactive.
On to `Cc1cc(F)ccc1[C@H]1CNCCN1C(=O)N(C)C(C)(C)c1cc(C(F)(F)F)cc(C(F)(F)F)c1`, for which the results for the growth inhibition in test [1] and in test [4] were 100% (active) and 101% (active), respectively. Further, the inhibition in test [2] was 24%; in test [3] it was -4%. Also, the result in test [5], in test [6], in test [7] and in test [8] was inactive.
With `Cc1cc(F)ccc1-c1nc(NCC(O)CNCCc2ccccc2)nc2c1ccc(=O)n2-c1c(F)cccc1F` (centres undefined), the growth inhibition in test [1] and in test [4] was 100% (active) each time. Also, the inhibition in test [2] was 25%; in test [3], -5%. Also, the outcome in test [5], in test [6], in test [7] and in test [8] was inactive.
Regarding `CC(C)(C)C(Cn1ccnc1)NCc1cn[nH]c1-c1ccc(-c2ccccc2)cc1` (centres undefined), the growth inhibition in test [1] is 69% (active); in test [4] it was 98% (active). In addition, the figures for the inhibition in test [2] and in test [3] were 15% and -2%, respectively. Also, the result in test [5], in test [6], in test [7] and in test [8] was inactive.
On to `COc1c(C2CCN(CCCCNC(=O)c3ccc(-c4ccc(C#N)cc4)cc3)CC2)ccc2c1C(C)(C)CCC2(C)C`, for which the growth inhibition in test [1] is 86% (active); in test [4], 102% (active). The inhibition in test [2] was 98% (active); in test [3], -1%. Besides, the result in test [5], in test [6], in test [7] and in test [8] was inactive.
Turning to `Cc1cccc2[nH]c(-c3cccc(-c4cccc(CN5CCCC5CN)c4)c3)nc12` (centres undefined), the growth inhibition is 72% (active) in test [1] and 101% (active) in test [4]. For the same compound, the inhibition in test [2] was 15%; in test [3], 6%. Also, the outcome in test [5], in test [6], in test [7] and in test [8] was inactive.
On to `Clc1cccnc1N1CCN(c2ncccc2Cl)CC1`, for which the growth inhibition was 0% in test [1] and 97% (active) in test [4]. Further, the inhibition in test [2] is 2%; in test [3], 4%. Moreover, the result in test [5], in test [6], in test [7] and in test [8] was inactive.
Consider `COc1cc2c(cc1OCCN1CCC(N3CCCC3)CC1)N(C(=O)/C=C/c1ccccc1Cl)CC2`, for which the growth inhibition is 68% (active) in test [1] and 100% (active) in test [4]. The inhibition is 38% in test [2] and -7% in test [3]. Further, the outcome in test [5], in test [6], in test [7] and in test [8] was inactive.
On to `O=C(NCC1CCN(Cc2cccc(F)c2)C1)c1cc(-c2cccc(C(F)(F)F)c2)cs1` (centres undefined), for which the growth inhibition was 10% in test [1] and 96% (active) in test [4]. The inhibition was 31% in test [2] and -2% in test [3]. Moreover, the outcome in test [5], in test [6], in test [7] and in test [8] was inactive.
For the compound `COc1cc(NC(=O)c2cc([N+](=O)[O-])ccc2NC(=O)CNC2CCCCC2C)cc(OC)c1` (centres undefined), the growth inhibition in test [1] was 78% (active); in test [4], 87% (active). The inhibition in test [2] was -2%; in test [3], 3%. Further, the outcome in test [5], in test [6], in test [7] and in test [8] was inactive.
For `CC1CCCCN1CCCNc1nc(NCc2ccccc2)c2ccccc2n1` (centres undefined), the results for the growth inhibition in test [1] and in test [4] were 14% and 95% (active), respectively. Also, the inhibition is 24% in test [2] and 0% in test [3]. Further, the outcome in test [5], in test [6], in test [7] and in test [8] was inactive.
Take `CN(C)C(=O)O[C@@H]1CN[C@H](C#Cc2cc3ncnc(Nc4ccc5c(cnn5Cc5cccc(F)c5)c4)c3s2)C1`: the growth inhibition in test [1] was 68% (active); in test [4], 97% (active). Moreover, the inhibition was 0% in test [2] and 7% in test [3]. Besides, the result in test [5], in test [6], in test [7] and in test [8] was inactive.
On to `CN(c1ccccc1)S(=O)(=O)c1cccc(NC(=O)c2ccc(-n3ccnc3)c([N+](=O)[O-])c2)c1`, for which the growth inhibition is -8% in test [1] and 83% (active) in test [4]. For the same compound, the figures for the inhibition in test [2] and in test [3] were 19% and 2%, respectively. The result in test [5], in test [6], in test [7] and in test [8] was inactive.
Regarding `O=C(Cn1c(CCc2cccc(F)c2F)cc(=O)c2ccccc21)N(Cc1ccc(-c2ccc(C(F)(F)F)cc2)cc1)C1CCN(CCN2CCOCC2)CC1`, the growth inhibition in test [1] was 41%; in test [4] it was 101% (active). For the same compound, the inhibition is 53% (active) in test [2] and 4% in test [3]. The outcome in test [5], in test [6], in test [7] and in test [8] was inactive.
With `CC(=O)Nc1cccc(C(=O)Nc2cccc(-c3ccc(-c4nc5ccc(F)cc5[nH]4)s3)c2)c1`, the growth inhibition was 30% in test [1] and 94% (active) in test [4]. Moreover, the results for the inhibition in test [2] and in test [3] were 88% (active) and -1%, respectively. Further, the outcome in test [5], in test [6], in test [7] and in test [8] was inactive.
On to `COc1ccc(O)cc1/C=N/Nc1ccnc2cc(Cl)ccc12`, for which the growth inhibition is 92% (active) in test [1] and 103% (active) in test [4]. Further, the inhibition in test [2] is -5%; in test [3], 3%. For the same compound, the outcome in test [5], in test [6], in test [7] and in test [8] was inactive.
